Measured values as given in PubChem BioAssay (NCATS).
Results filed as inconclusive are left out. The source made the active and inactive calls. Calls follow the shape of the dose curve; as a rule, active = well fitted curve in the direction sought with a large enough effect; inconclusive = small, poorly fitted or top-dose-only effect, or another doubt; inactive = no such curve, though single readings can be large; an effect the other way counts as inactive or inconclusive.

Tests used:
[1] = tested on: HACAT; assay: qHTS assay to identify novel small-molecules to repurpose for Merkel cell carcinoma treatment (AID 1296009); conditions: MCC and control cell lines, CellTiter-Glo viability, 72 h; at 44.8 µM (top of the series) unless noted; also: nearly all actives have a fitted effect of over 60% in size
In short: (§1)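 Cell viability measured by CellTiter-Glo following 72 hr compound treatment at 37 degree celsius, with NPC and MIPE libraries tested in 8- and 11-point concentration series.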

[2] = tested on: NIH3T3; assay: as above; conditions: MCC and control cell lines, CellTiter-Glo viability, 72 h; at 44.8 µM (top of the series) unless noted
In short: as §1

[3] = tested on: C33A; assay: Primary qHTS to identify gynecologic anti-cancer compounds using libraries of approved drugs and bioactive compounds (AID 1345084); conditions: Gynecologic cancer cell panel viability, ATPlite luminescence, 48 h; series mostly up to 57.5 µM; also: % is scaled to controls: 0 for no effect and ±100 for the full control effect; nearly all actives have a fitted effect of over 55% in size
In short: (§2)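 Cells, 1,000 per well, were allowed to settle for 16 h at 37 C before compound addition. Five concentrations were tested for 48 h, and viability was read by ATPlite luminescence after 15 min at room temperature.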

[4] = tested on: CASKI; assay: as above; conditions: Gynecologic cancer cell panel viability, ATPlite luminescence, 48 h; series mostly up to 57.5 µM
In short: as §2

[5] = tested on: Es-2; assay: as above; conditions: Gynecologic cancer cell panel viability, ATPlite luminescence, 48 h; series mostly up to 57.5 µM
In short: as §2

[6] = tested on: HeLa; assay: as above; conditions: Gynecologic cancer cell panel viability, ATPlite luminescence, 48 h; series mostly up to 57.5 µM
In short: as §2

[7] = tested on: Hek293T; assay: as above; conditions: Gynecologic cancer cell panel viability, ATPlite luminescence, 48 h, control line for the selectivity index; series mostly up to 57.5 µM
In short: as §2

[8] = tested on: JEG-3; assay: as above; conditions: Gynecologic cancer cell panel viability, ATPlite luminescence, 48 h; series mostly up to 57.5 µM
In short: as §2

[9] = tested on: OV90; assay: as above; conditions: Gynecologic cancer cell panel viability, ATPlite luminescence, 48 h; series mostly up to 57.5 µM
In short: as §2

[10] = tested on: PA-1; assay: as above; conditions: Gynecologic cancer cell panel viability, ATPlite luminescence, 48 h; series mostly up to 57.5 µM
In short: as §2

[11] = tested on: SKOV3; assay: as above; conditions: Gynecologic cancer cell panel viability, ATPlite luminescence, 48 h; series mostly up to 57.5 µM
In short: as §2

[12] = tested on: Tov-21-G; assay: as above; conditions: Gynecologic cancer cell panel viability, ATPlite luminescence, 48 h; series mostly up to 57.5 µM
In short: as §2

[13] = tested on: Tov112D; assay: as above; conditions: Gynecologic cancer cell panel viability, ATPlite luminescence, 48 h; series mostly up to 57.5 µM
In short: as §2

[14] = tested on: CAOV3; assay: as above; conditions: Gynecologic cancer cell panel viability, ATPlite luminescence, 48 h; series mostly up to 57.5 µM
In short: as §2

CC(C)(O)C1CC=C(C(=O)OC[C@H]2O[C@@H](OC(=O)C3=CCC(C(C)(C)O)CC3)[C@H](O)[C@@H](O)[C@@H]2O)CC1 (some centres not stated)
inactive: outcome [1] inactive [at 17.4 µM] | outcome [2] inactive [at 17.4 µM] | Potency [3] | outcome [4] | Potency [5] | Potency [6] | Potency [7] | Potency [8] | Potency [9] | Potency [10] | Potency [11] | Potency [12] | Potency [13]

COC(=O)/C=C/c1ccc(O[C@@H]2O[C@H](CO)[C@@H](O)[C@H](O)[C@H]2O)cc1
inactive: outcome [1] | outcome [2] | Potency [3] | outcome [4] | Potency [5] | Potency [6] | Potency [7] | Potency [8] | Potency [9] | Potency [10] | Potency [11] | Potency [12] | Potency [13]

O=C(O)Cc1cn([C@@H]2O[C@H](CO)[C@@H](O)[C@H](O)[C@H]2O[C@@H]2O[C@H](CO)[C@@H](O)[C@H](O)[C@H]2O)c2ccccc12
inactive: outcome [1] inactive [at 17.4 µM] | outcome [2] inactive [at 17.4 µM] | Potency [3] | outcome [4] | Potency [5] | Potency [6] | Potency [7] | Potency [8] | Potency [9] | Potency [10] | Potency [11] | Potency [12] | Potency [13]

CO[C@H]1c2cc(C(C)C)c(O)c(O)c2[C@@]23CCCC(C)(C)C2[C@@H]1OC3=O (some centres not stated)
inactive: outcome [1] | outcome [2] | Potency [3] | outcome [4] | Potency [5] | Potency [6] | Potency [7] | Potency [8] | Potency [9] | Potency [10] | Potency [11] | Potency [12] | Potency [13]

C/C=C(/C)C(=O)OC1CC(C)(C)CC2C3=CCC4C5(C)CCC(OC6OC(C)C(OC7OC(C(=O)O)C(O)C(OC8OC(CO)C(O)C(O)C8OC8OC(CO)C(O)C(O)C8O)C7O)C(O)C6O)C(C)(C)C5CCC4(C)C3(C)C(OC(=O)/C=C/C=C/C=C/CCC)C(OC(C)=O)C12CO (configuration not stated)
inactive: outcome [1] inactive [at 9.27 µM] | outcome [2] inactive [at 9.27 µM] | activity change, negative = cytotoxicity [3] -5.83% [at 6.55 µM] | activity change, negative = cytotoxicity [4] -6.51% [at 6.55 µM] | activity change, negative = cytotoxicity [5] 13.9% [at 6.55 µM] | activity change, negative = cytotoxicity [6] 0% [at 6.55 µM] | activity change, negative = cytotoxicity [7] -3.11% [at 6.55 µM] | activity change, negative = cytotoxicity [8] -5.73% [at 6.55 µM] | activity change, negative = cytotoxicity [9] -14.1% [at 6.55 µM] | activity change, negative = cytotoxicity [10] -0.509% [at 6.55 µM] | activity change, negative = cytotoxicity [11] -20.2% [at 6.55 µM] | activity change, negative = cytotoxicity [12] -0.72% [at 6.55 µM] | activity change, negative = cytotoxicity [13] 1.97% [at 6.55 µM]

Cc1ccc(-n2nc(C(C)(C)C)cc2NC(=O)Nc2cc(COc3cccnc3)[nH]n2)cc1
inactive: outcome [1] | outcome [2] | Potency [14] | outcome [4] | Potency [5] | Potency [6] | Potency [7] | Potency [8] | Potency [9] | Potency [11] | Potency [12] | Potency [13]

CC1=C2C[C@@]3(C)[C@@H](CCC[C@@H]3C)C[C@@]2(O)OC1=O
inactive: outcome [1] | outcome [2] | Potency [3] | outcome [4] | Potency [5] | Potency [6] | Potency [7] | Potency [8] | Potency [9] | Potency [10] | Potency [11] | Potency [12] | Potency [13]

Cc1cccc(-c2nn3c(c2-c2ccnc4ccc(C(N)=O)cc24)CCC3)n1
inactive: outcome [1] | Potency [3] | Potency [14] | outcome [4] | Potency [5] | Potency [6] | Potency [7] | Potency [8] | Potency [9] | Potency [10] | Potency [11] | Potency [12]

COc1cc2c(cc1O)CC(O)(CO)C(CO)C2c1ccc(OC2OC(CO)C(O)C(O)C2O)c(OC)c1 (configuration not stated)
inactive: outcome [1] inactive [at 17.4 µM] | outcome [2] inactive [at 17.4 µM] | Potency [3] | outcome [4] | Potency [5] | Potency [6] | Potency [7] | Potency [8] | Potency [9] | Potency [10] | Potency [11] | Potency [12] | Potency [13]

C[C@@H]1C[C@@H](O)[C@@]23CO[C@]2(CO)C[C@@H](O)CC3[C@@]12CC(c1ccoc1)OC2=O (some centres not stated)
inactive: outcome [1] | outcome [2] | Potency [3] | outcome [4] | Potency [5] | Potency [6] | Potency [7] | Potency [8] | Potency [10] | Potency [12] | Potency [13]

O=C(O)C1(c2ccc(-c3ccc(Cl)c(Cl)c3)c(F)c2)CC1
inactive: outcome [1] | outcome [2] | Potency [3] | outcome [4] | Potency [5] | Potency [6] | Potency [7] | Potency [8] | Potency [9] | Potency [10] | Potency [11] | Potency [12] | Potency [13]

COc1cc(CO)ccc1O[C@@H]1O[C@H](CO)[C@@H](O)[C@H](O)[C@H]1O
inactive: outcome [1] | outcome [2] | Potency [3] | outcome [4] | Potency [5] | Potency [6] | Potency [7] | Potency [8] | Potency [9] | Potency [10] | Potency [11] | Potency [12] | Potency [13]

O=C(O)c1cc(O[C@@H]2O[C@H](CO)[C@@H](O)[C@H](O)[C@H]2O)ccc1O
inactive: outcome [1] | outcome [2] | Potency [3] | outcome [4] | Potency [5] | Potency [6] | Potency [7] | Potency [8] | Potency [9] | Potency [10] | Potency [11] | Potency [12] | Potency [13]

CCC(C)/C=C(C)/C=C/C1=CC2=C(Cl)C(=O)C(C)(O)C(=O)C2(O)C(OC)O1 (configuration not stated)
inactive: outcome [1] inactive [at 17.4 µM] | outcome [2] inactive [at 17.4 µM] | Potency [3] | outcome [4] | Potency [6] | Potency [7] | Potency [8] | Potency [9] | Potency [10] | Potency [11] | Potency [12] | Potency [13]
